# Compound activity (PubChem)
# Compounds with a hit are over-represented: about 3.5% of the library has one in this group of screens.
# BoNT-A LC inh2 = BoNT A light chain protease inhibition | multiplex microsphere protease substrate cleavage, flow cytometry | inhibition, % at 10 µM | 360,000 tested, 0.17% active
# BoNT-F LC inh = BoNT F light chain protease inhibition; Multiplex microsphere protease cleavage assay, flow cytometry; inhibition, % at 10 µM; 360,000 tested, 0.22% active; AID 588497; in the data active = inhibition above about 35%, passing the limit was not always enough; inconclusive = no clear call, values can overlap the other calls
# Anthrax LF prot = inhibitors of Bacillus anthracis lethal factor protease. P15917. multiplex microsphere protease cleavage assay, LF. inhibition, % at 10 µM. 360,000 tested, 0.12% active
# Target sequence (P15917 whole entry, looked up): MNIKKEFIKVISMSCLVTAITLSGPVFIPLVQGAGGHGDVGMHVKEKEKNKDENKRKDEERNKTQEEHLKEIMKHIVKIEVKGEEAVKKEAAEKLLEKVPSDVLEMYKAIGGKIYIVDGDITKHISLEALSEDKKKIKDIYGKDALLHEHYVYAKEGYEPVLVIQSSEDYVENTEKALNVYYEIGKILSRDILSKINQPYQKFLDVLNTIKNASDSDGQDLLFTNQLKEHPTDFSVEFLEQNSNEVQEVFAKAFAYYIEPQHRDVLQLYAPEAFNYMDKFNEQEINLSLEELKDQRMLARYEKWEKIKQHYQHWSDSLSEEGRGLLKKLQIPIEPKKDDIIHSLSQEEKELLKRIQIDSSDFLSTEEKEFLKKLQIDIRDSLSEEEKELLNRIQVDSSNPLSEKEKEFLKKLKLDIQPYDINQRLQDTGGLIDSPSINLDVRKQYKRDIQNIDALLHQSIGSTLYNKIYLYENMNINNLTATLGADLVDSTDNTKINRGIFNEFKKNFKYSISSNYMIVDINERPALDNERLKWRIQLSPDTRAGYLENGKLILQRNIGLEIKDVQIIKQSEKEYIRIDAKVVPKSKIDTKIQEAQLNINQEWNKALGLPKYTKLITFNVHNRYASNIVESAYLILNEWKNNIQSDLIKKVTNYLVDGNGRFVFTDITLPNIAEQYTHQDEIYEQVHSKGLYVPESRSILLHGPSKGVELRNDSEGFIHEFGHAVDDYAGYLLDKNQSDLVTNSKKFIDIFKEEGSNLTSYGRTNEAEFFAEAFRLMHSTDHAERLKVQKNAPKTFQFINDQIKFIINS
# Autofluor counter = counter-screen for toxin protease inhibitors: compound fluorescence | compound autofluorescence counterscreen, microsphere flow cytometry; active compounds read high | fluorescence intensity (test concentration not listed) | 360,000 tested, 3.1% active | AID 624483; in the data active = fluorescence intensity above about 16000; inconclusive = no clear call, values can overlap the other calls
# Hits are given with their value; n = inactive; u = inconclusive. Cut-off read from the data, not from the text of the source, unless noted: active = inhibition above about 30%; inconclusive = no clear call, values can overlap the other calls; inactive = below that.
SMILES,BoNT-A LC inh2,BoNT-F LC inh,Anthrax LF prot,Autofluor counter
CCCCC(C(=O)NC1CCCC1)N(C(=O)c1snc(C(N)=O)c1N)c1ccc(F)cc1 (centres undefined),n,n,n,n
O=C1C=C(NCC2CCCO2)C2(CCCCC2)O1 (centres undefined),n,n,n,19832
Cn1c(CCN2CCN(c3ccc(F)cc3)CC2)nc2cc(NC(=O)c3ccco3)ccc21,n,n,n,24006
CCc1ccc(NC(=O)CSC2=C(C#N)C(c3ccc4c(c3)OCO4)CC(=O)N2)cc1 (centres undefined),n,n,n,n
COc1cc(/C=N/NC(=O)COc2ccccc2C)ccc1OC(=O)c1cccs1,u,n,n,22564
CCN1C(=O)C(=Cc2ccc(C)s2)C(=O)N(CC)C1=S,69,n,n,n
O=C1CCCC2=C1C1(CCCCC1)N=C(Nc1nc3ccccc3s1)N2,n,n,n,16571
Cc1cccc(NC(=O)CSc2nnnn2-c2ccc3c(c2)OCCO3)n1,n,n,n,n
COc1ccc2c(=O)c3c(=O)n(Cc4ccco4)c(-c4ccccc4)nc3oc2c1,n,n,n,n
COCCNC(=O)/C(C#N)=C/c1c(N2CCN(C)CC2)nc2ccccn2c1=O,n,n,n,n
Nc1ccc2ncccc2c1,u,n,n,17386
CCCCNC(=O)Nc1cc(C(F)(F)F)c[nH]c1=O,n,n,n,24583
COc1ccc(S(=O)(=O)N2CCC(C(=O)NCC3CC3)CC2)cc1,n,n,n,n
Cn1c(=O)c(Oc2cc(Cl)cc(Cl)c2)nc2ccccc21,n,n,n,n
Cc1cc(Br)ccc1NC(=O)CNC(=O)CSc1n[nH]c(N)n1,n,40,n,n
CC(=NCCN1CCOCC1)c1c(O)n(C2CCCCC2)c(=O)[nH]c1=O,n,n,n,24874
CC(=O)OC1(C(F)(F)F)Oc2ccccc2NC1=O (centres undefined),u,n,n,18158
C/C=C/c1c(F)c(F)c(Oc2ccc(C(=O)O)cc2)c(F)c1F,n,n,n,21781
O=C(CCN1C(=O)COc2ccccc21)NCc1ccco1,n,n,n,n
CC1CCCC(NC(=O)COC(=O)CN2C(=O)C3CCCCC3C2=O)C1C (centres undefined),n,n,n,n
CCN(CC)c1nc2n(c(=O)n1)CCN2CC,n,n,n,21466
CCOC(=O)C1=C(C)NC(C)=C(C(=O)OCC)C1/C=C/c1ccccc1,n,n,n,22125
COC(=O)c1c(NC(=O)c2cnccn2)sc2c1CCC2,n,n,n,n
Nc1c(Cl)cc(C(=O)NC2CC2)cc1Cl,n,n,n,n
CC/C(O)=C(/C#N)c1nnc2n1CCCCC2,n,n,n,n
SMILES,BoNT-A LC inh2,BoNT-F LC inh,Anthrax LF prot,Autofluor counter
CCN(CC)S(=O)(=O)c1ccc(Cl)c(C(=O)Nc2nnc(C)s2)c1,u,n,n,23810
COC(=O)C1=C(CSCc2ccccc2)NC(=O)NC1c1cc(C)ccc1C (centres undefined),n,n,n,n
Cc1cc(NC(=S)NC(=O)CC(C)C)ccc1Br,n,n,n,25030
COc1ccc(-n2c(C)nn(C)c2=O)c(OC)c1,u,n,n,18468
O=C(Nc1nnc([C@@H]2C[C@H](O)[C@@H](CO)O2)s1)c1cccc(Cl)c1,n,n,n,n
O=C(Cc1nc(-c2ccc([N+](=O)[O-])cc2)cs1)Nc1ccccc1,n,n,n,21221
COC(=O)[C@H](CCSC)NC(=O)Cn1cnc2c(OCc3ccccc3)ncnc21,n,n,n,n
CN(C(=O)c1cc(S(=O)(=O)N2CCOCC2)cs1)c1ccccc1,n,n,n,n
Cc1cccn2c(=O)c3cc(C(=O)NCCN4CCOCC4)c(=N)n(CCN4CCOCC4)c3nc12,n,n,n,n
C[C@H](N)c1nnc(SCc2ccc(Cl)cc2Cl)o1,n,n,n,25593
CCOC(=O)c1c(C)n(O)c2ccc(Cl)cc2c1=O,n,n,n,16178
Cc1cccc(NC(=O)c2ccccc2C(=O)O)c1,n,n,n,19743
O=c1cc(O)n(-c2ccccc2)c(=S)[nH]1,n,u,n,n
CN1CC(c2ccc(Cl)c(Cl)c2)[C@@]2(COc3ccccc3C2=O)[C@@]12C(=O)Nc1ccccc12 (some centres undefined),n,n,n,20876
CCOCCc1nnc(NC(=O)CS(=O)(=O)c2ccc(C)cc2)s1,n,n,n,n
COc1cnc(-c2ccccn2)nc1Oc1ccc(Cl)c2ccccc12,n,n,n,17538
COCCCNC(=O)CCc1nc2cccnc2n1Cc1ccccc1,n,n,n,23819
CCOC(=O)CSc1nnc(CSc2nc3sc4c(c3c(=O)[nH]2)CCC4)n1-c1ccccc1,n,n,n,21953
CCOC(=O)c1c(C)oc2c1c(C(c1cccnc1)N1CCCCC1)c(O)c1ccccc12 (centres undefined),n,n,n,n
C[C@@]12CCC3[C@@](CCC4[C@@]3(C)CCC[C@@]4(C)C(=O)N3CCCCC3)(CC1=O)C2 (some centres undefined),n,n,n,n
CC1CCC2(CC1)NC(=O)N(CC(=O)NCc1ccc(F)cc1)C2=O (centres undefined),n,n,n,n
COC(=O)c1c(NC(=O)Cc2ccc(OC)c(S(=O)(=O)N3CCOCC3)c2)sc(C)c1C,n,n,n,u
O=C(CSc1nnc2scc(-c3ccc(Cl)cc3)n12)NCc1ccc2c(c1)OCO2,n,n,n,24173
CC1CCCCC1NC(=O)c1ccc(N2CCCC2=O)cc1 (centres undefined),u,n,n,22649
COc1ccc(CN(CC2CCCO2)S(=O)(=O)c2ccc(C(=O)O)cc2)cc1OC (centres undefined),n,n,n,23567
SMILES,BoNT-A LC inh2,BoNT-F LC inh,Anthrax LF prot,Autofluor counter
CC1C(C#N)=C(N)OC2=C1C(=O)CC(C)(C)C2 (centres undefined),n,n,n,n
CCN(CC)c1ccc(C=Nc2ccc(C)cc2)c(O)c1,n,n,n,n
c1cc2c(cc1Cn1cnnn1)OCO2,n,n,n,n
Cc1nc(NC(=O)c2cc(-n3cnnc3)ccc2Cl)ccc1Br,n,n,n,21255
O=C(Cc1c(F)c(F)c(F)c(F)c1F)Nc1nc(-c2ccccc2)cs1,n,n,n,n
COc1cc(C(=O)OC2CSCC2NC(=O)c2ccccc2)cc(OC)c1OC (centres undefined),n,n,n,n
COc1ccc(S(=O)(=O)N(C(C)=O)c2ccc3oc(=O)sc3c2)cc1,n,n,n,20711
Cc1cccc(C)c1N(CC(O)Cn1c2ccccc2c2ccccc21)S(C)(=O)=O (centres undefined),n,n,n,21877
COc1cccc(CN2CCC2(C)C(=O)NCc2cccc(C(F)(F)F)c2)c1OC (centres undefined),n,n,n,n
CC(=O)Nc1nonc1C(=O)N1CCC(C)CC1,n,n,n,20925
O=C(NCc1ccco1)c1ccccc1NS(=O)(=O)c1cccs1,n,n,n,19002
COCCn1c(Cc2ccccc2)nnc1SCC(=O)N1CCOCC1,n,n,n,n
O=c1[nH]c(N/N=C/c2ccccc2)nc2ccccc12,n,n,n,16682
CCNC(=O)CC1C(=O)N(c2ccccc2)C(=O)N1CCc1ccc(OC)c(OC)c1 (centres undefined),u,n,n,22965
O=C(N/N=C/C(Br)=C\c1ccccc1)c1n[nH]c2c1CCC2,n,n,n,25111
CSc1ccc(S(=O)(=O)NCCCOC(C)C)cc1,n,n,n,n
O=C(Nc1ccc(CSc2ccccc2)cc1)c1ccco1,n,n,n,n
